Shown is part of a subset that was picked to be rich in hits.
GIRK2 activator – activators of NPY4-receptor-primed GIRK2 channels, summary, cell-based, HEK293, thallium flux. G protein-activated inward rectifier potassium channel 2 (Homo sapiens), P48051. HEK293 GIRK2/NPY4 cells, thallium flux fluorescence. activation (% efficacy), % for hits at 37.5 µM. 34,000 tested, under 10 active;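 active = primary screen hit, no activity in plain HEK293 cells, and in GIRK2-only cells above 5% efficacy rising with concentration; inactive = the rest, including fluorescent compounds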;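 note: efficacy is normalized control-subtracted fluorescence 15 s after thallium addition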
AMPAR-TARP mod – modulators of GluA2-stargazin AMPA receptor complexes, primary screen, cell-based, membrane potential dye. Voltage-dependent calcium channel gamma-2 subunit (Mus musculus) + Glutamate receptor 2 …. HEK293 GluA2+stargazin, membrane potential dye (FDSS), glutamate EC50; hits were called plate by plate, in both directions. calls only at 30 µM. actives 3.5% (n = 40,000);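 active = any of four per-well response measures lying three or more SD from its plate-wide compound average, in either direction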
Starred values were filed as active, the others as inactive; i = inactive; x = no result given; + = active, no number.

SMILES | GIRK2 activator | AMPAR-TARP mod
O=C(Nc1ccc2ncsc2c1)c1cccc([N+](=O)[O-])c1 | i | +
COc1ccc(F)cc1S(=O)(=O)NCC(O)c1ccc(C(F)(F)F)cc1 (stereo not given) | i | i
CCOc1cc(C(=O)Nc2nnc(-c3cc(C)n(C)n3)o2)cc(OCC)c1OCC | i | +
COc1ccc2nc(N(CCN3CCOCC3)C(=O)c3ccc([N+](=O)[O-])cc3)sc2c1 | x | i
O=C(NCc1ccccc1Cl)c1coc(NC(=O)c2ccco2)n1 | i | i
CCN(CC)c1cc(C)nc(Nc2ccc(NC(=O)C(C)(C)C)cc2)n1 | i | +
CCCCCn1c(C)c(C)n2c3c(=O)n(C)c(=O)n(C)c3nc12 | i | i
Cc1ccc(Cl)cc1N1CCN(S(=O)(=O)N2CCCCCC2)CC1 | x | i
N#Cc1ccccc1NC(=O)CCCS(=O)(=O)c1ccccc1 | i | i
COc1ccc(OC)c(S(=O)(=O)Nc2ccc3c(c2)N(S(C)(=O)=O)CCC3)c1 | x | i
COc1ccc(C(CNC(=O)c2ccc3ccccc3c2)N2CCOCC2)cc1 (stereo not given) | x | +
CCOC(=O)N1CCC(NC(=O)C2CCN(c3cc(Sc4cc(C)ccc4C)ncn3)CC2)CC1 | i | +
CC(C)CNC(=O)c1cc2c(=O)n(C)c(=O)n(C)c2s1 | i | i
CCOC(=O)c1ccc2nc(NC(=O)c3ccn(C)n3)sc2c1 | i | +
O=C(CCCNC(=O)c1cccc(C(F)(F)F)c1)Nc1cccc2cccnc12 | i | i
CS(=O)(=O)N1CCCc2ccc(NC(=O)C(=O)NCCc3ccc(S(N)(=O)=O)cc3)cc21 | i | i
COc1ccc(-c2csc(NC(=O)c3ccn(C)n3)n2)cc1 | i | i
Cn1c(=O)c2c(nc(N3CCOCC3)n2CCCc2ccccc2)n(C)c1=O | x | i
COC(=O)c1c(NC(=O)Cc2ccc(F)cc2)sc2c1CCN(C(C)C)C2 | i | +
CC(C)CCNC(=O)CCc1csc(NC(=O)c2ccc[nH]c2=O)n1 | x | i
CCSc1ccccc1C(=O)N1CCN(c2ncnc3c2nnn3-c2ccc(OC)cc2)CC1 | x | +
O=C(Cc1ccc([N+](=O)[O-])cc1)N/N=C\c1cc2ccccc2[nH]c1=O | i | x
O=C(Nc1ccc2c(c1)N(C(=O)C1CC1)CC2)c1ccc(Cl)c(Cl)c1 | i | +
COCCn1c(N)c(S(=O)(=O)c2ccc(Cl)cc2)c2nc3ccccc3nc21 | i | i
O=C(Cn1nc(S(=O)(=O)c2ccccc2)ccc1=O)Nc1ccccc1F | i | i
SMILES | GIRK2 activator | AMPAR-TARP mod
Cc1nn(-c2ccc(F)cc2)c2ncc(C(=O)N(C)CCC#N)c(Cl)c12 | x | i
CC(C)N(CC#CCNS(=O)(=O)c1ccc(OC(F)(F)F)cc1)C(C)C | x | +
O=C(Nc1nccs1)c1ccc(S(=O)(=O)N2CCOCC2)o1 | i | i
O=C(Nc1cccc(-c2cnc3n2CCC3)c1)c1ccc2c(c1)OCO2 | i | +
Cc1cn(C)nc1C(=O)Nc1nc2ccc(S(C)(=O)=O)cc2s1 | i | +
CCN(C(=O)C1CCN(c2ccc(-c3ccccc3OC)nn2)CC1)C1CCCCC1 | i | +
O=C(C1=COCCO1)N(CCN1CCOCC1)c1nc2ccccc2s1 | x | i
O=C(NCc1n[nH]c(=O)c2ccccc12)c1cc(=O)c2ccccc2o1 | i | +
CCCCOc1ccc(C(=O)N2CCC3(CC2)CC(=O)c2ccccc2O3)cc1 | x | i
O=C(Cc1cccs1)N1CCN(c2cc(N3CCCC3)ncn2)CC1 | i | +
COc1ccc(C)cc1S(=O)(=O)Nc1ccc2c(c1)N(C(=O)C(C)(C)C)CC2 | i | i
NC(=O)C1CCN(C(=O)Cc2cc(-c3cc4ccccc4o3)on2)CC1 | i | +
CC(O)(CNC(=O)c1cc(-c2ccccc2)on1)C1CC1 (stereo not given) | i | i
CCCN(CCC)S(=O)(=O)c1ccc(C(=O)Nc2ccccc2OC)cc1 | x | +
COc1ccc(S(=O)(=O)N2CCN(c3ccc(-c4ccncc4)nn3)CC2)c(OC)c1 | i | +
Cc1cc(NC(=O)CSc2nnc(N3CCN(C(=O)Cc4cccs4)CC3)s2)no1 | i | +
CCCNC(=O)CCCCn1c(=O)c2ccccc2n(CC(=O)Nc2ccccc2Cl)c1=O | i | +
CN(C)C(CNC(=O)c1ccccc1Br)c1cn(C)c2ccccc12 (stereo not given) | x | i
CC1Cc2cc(-c3cc(CC(=O)NCC4CCCO4)no3)ccc2O1 (stereo not given) | i | i
CCCNC(=O)c1ccc(Cn2c(SCC(=O)NC(C)C)nc3ccccc3c2=O)cc1 | i | i
COc1cccc(CNC(=O)C(=O)NCCC2CCCCN2S(=O)(=O)c2ccc(Cl)cc2)c1 (stereo not given) | x | i
Cn1c(=O)c2cc(C(=O)Nc3ccc(Oc4ccccc4)cc3)sc2n(C)c1=O | i | i
O=c1c(O)c(-c2ccccc2)oc2ccccc12 | x | i
Cc1ccc(-n2ncc3c(=O)n(NC(=O)c4cccs4)cnc32)cc1C | x | i
Cn1c(=O)c2c(nc3n2CC(c2ccc(F)cc2)=NN3CC(=O)O)n(C)c1=O | x | i
SMILES | GIRK2 activator | AMPAR-TARP mod
CCOc1ccccc1NC(=O)Cn1cc(-c2ccccc2)c2ncn(CCOC)c(=O)c21 | i | i
COc1ccc(OCC(=O)Nc2cc(C3CC3)nn2-c2nc(C(C)C)cc(=O)[nH]2)cc1 | i | i
CSc1ccccc1NC(=O)C(=O)NCC1(c2cccs2)CCCC1 | i | x
COc1ccc2sc(N(CCN3CCOCC3)C(=O)c3ccc(Cl)s3)nc2c1 | i | i
COC(=O)c1ccc2c(=O)n(Cc3ccc(C(=O)NC4CCCCCC4)cc3)c(=S)[nH]c2c1 | i | i
COc1cc(C)c(S(=O)(=O)NCCOc2ccc(-c3ccc(F)cc3)nn2)cc1C | i | +
CCc1nc2ccccc2n1Cc1ccccc1OC | i | i
COc1ccccc1C(=O)Nc1nnc(-c2cc(C)ccc2C)o1 | x | i
CCc1ccc(S(=O)(=O)N2CCN(c3ccc(-c4ccc(Cl)cc4)nn3)CC2)s1 | i | i
Cc1nc(C(=O)NCc2n[nH]c(=O)c3ccccc23)cs1 | i | i
Cn1c(=O)n(CC(=O)O)c(=O)c2c1nc1n2CCCN1c1ccccc1 | x | i
CC(C)Cc1cnc2c(c1SCC(=O)NC1CCCC1)c(=O)n(C)c(=O)n2C | x | +
O=C(Nc1cccc([N+](=O)[O-])c1)c1ccc(=O)n(Cc2cccc([N+](=O)[O-])c2)c1 | i | i
Cc1cccc(-n2nnc(C(=O)NC3CCCCC3)c2N)c1 | i | +
COc1ccc(NC(=O)CC2SC(=O)N(CC(=O)c3ccccc3)C2=O)cc1 (stereo not given) | i | i
COC(=O)c1sccc1S(=O)(=O)Nc1cccc(OC)c1 | x | i
COCCNc1nc2c(S(=O)(=O)c3ccccc3)nnn2c2ccc(Cl)cc12 | i | i
O=C(c1cc2cccnc2n(Cc2ccc(F)cc2)c1=O)N(C1CCCCC1)C1CCCCC1 | i | i
CC(=O)c1ccc(NC(=S)N2CCN(C(c3ccccc3)c3ccccc3)CC2)cc1 | x | i

Source: PubChem
